Assay results published in PubChem BioAssay (NCATS).
Records with an inconclusive call do not appear. Activity calls are given as the source filed them. The call rests on the fitted dose curve; in most records, active means well fitted activation curve with a large enough effect; inconclusive means small, poorly fitted or top-dose-only effect; inactive means flat fitted curve, though single readings scatter.

Assay: qHTS for Activators of Parkin Expression: LOPAC Validation Assay (NLuc Reporter) (AID 720572)
Conditions: Parkin promoter NanoLuc reporter cells, luminescence, percent of positive control, DMSO as zero; series mostly up to 46.1 µM
Source text: Parkin is an E3 ubiquitin ligase localized in the cytosol of cells expressed in many tissues, including brain, skeletal muscle, heart and liver tissues. One hour after stress induction by mitochondrial uncouplers (which mimic mitochondria damage by decreasing the mitochondrial inner membrane electrochemical gradient that is used to produce ATP), Parkin translocates from the cytosol to mitochondria in many cultured cell types, including neurons and HeLa cells. Administration of other mitochondrial poisons, such as Paraquat and azide in cells lacking mitochondrial DNA (mtDNA), induces Parkin translocation to mitochondria. […] It was proposed that Parkin (together with Pink1) mediates a mitochondrial quality control pathway to maintain organelle population fidelity by removing damaged mitochondria. Understanding the normal physiologic role of Parkin (and Pink1) may uncover novel treatment strategies for sporadic Parkinson's disease patients with mutation in these genes.
A cell based qHTS in 1536 well format was developed assess modulation of Parkin expression using a neuronal cell line that stably expresses a stably expresses a luminescent coincidence reporter (FLuc and NLuc reporters) behind the Parkin promoter. The LOPAC library is used to validate the assay for quantitative high-throughput screening. The data herein reports the signal from the NLuc reporter. An increase in this signal = activation of Parkin expression. For this assay , a positive control normalized signal increase corresponding to a high quality qHTS curve class in both luminescent channels is the desired outcome for this assay.
NIH Chemical Genomics Center [NCGC]
NIH Molecular Libraries Probe Centers Network [MLPCN]
Assay Submitter (PI): Richard Youle, National Institute of Neurological Disorders and Strokes (NINDS), NIH
[1] Narendra, D., et al., Parkin is recruited selectively to impaired mitochondria and promotes their autophagy. J Cell Biol, 2008. 183(5): p.
[2] Suen, D.F., et al., Parkin overexpression selects against a deleterious mtDNA mutation in heteroplasmic cybrid cells. Proc Natl Acad Sci U S A, 2010. […] 11835-40.
[3] Cheng K, Inglese J. A coincedence reporter-gene system for high-throughput screening. Nat Methods. 2012: 9(10);937
Five microliters (1,500 cells/well) of the Parkin coincidence reporter cells were seeded to 1536 well assay plates (Greiner Catalog # 789173-F) and incubated at 37 C, 5% CO2 for 24 hours. Compounds (23 nL) were pinned using the Kalypsys robotic system equipped with 1536 pin head adaptor in 7-point dose response. The assay plates were incubated for additional 24 hr at 37 C, 5% CO2 followed by a volume reduction in each well to 2 uL using an automated plate washer/aspirator. Following the volume reduction,2 uL of FLuc detection reagent and plates were incubated for 10 minutes at room temperature. The FLuc luminescence signal was obtained using the PerkinElmer ViewLux plate imager and then 2 uL of NanoLuc detection reagent was added to the plates. After another 10 minute incubation, NanoLuc signal was obtained using the PerkinElmer ViewLux plate imager as before. Data from each channel was normalized to DMSO (neutral control) and the positive control compounds (100%).

Row | Structure (SMILES) | outcome
1 | O=C(O)c1cc2cc(Cc3cccnc3)ccc2o1 | inactive
2 | CC(=O)O[C@H]1C[C@@H]2CC[C@@H]3[C@H](CC[C@@]4(C)[C@H]3C[C@H]([N+]3(C)CCCCC3)[C@@H]4OC(C)=O)[C@@]2(C)C[C@@H]1[N+]1(C)CCCCC1 | inactive
3 | COc1cc(NS(C)(=O)=O)ccc1Nc1c2ccccc2nc2ccccc12 | inactive
4 | CCCC1O[C@@H]2C[C@H]3[C@@H]4CCC5=CC(=O)C=C[C@]5(C)[C@H]4[C@@H](O)C[C@]3(C)[C@]2(C(=O)CO)O1 (stereo partly drawn) | inactive
5 | CC(CCc1ccccc1)NCC(O)c1ccc(O)c(C(N)=O)c1 (stereo not drawn) | inactive
6 | CCC(NC(C)C)C(O)c1ccc(O)c(O)c1 (stereo not drawn) | inactive
7 | N[C@H](CO)C(=O)O | inactive
8 | CNCCC=C1c2ccccc2CCc2ccccc21 | inactive
9 | CNCCC(Oc1ccccc1C)c1ccccc1 (stereo not drawn) | inactive
10 | CC(C)C[C@H]1C(=O)N2CCC[C@H]2[C@]2(O)O[C@](NC(=O)[C@@H]3C=C4c5cccc6[nH]c(Br)c(c56)C[C@H]4N(C)C3)(C(C)C)C(=O)N12 | inactive
11 | C[C@]12CC[C@@H]3c4ccc(O)cc4CC[C@H]3[C@@H]1CC[C@@H]2O | inactive
12 | CN1C2CCC1CC(OC(=O)c1c[nH]c3ccccc13)C2 (stereo not drawn) | inactive
13 | C[N+]1(CCCCC[N+]2(C)CCCC2)CCCC1 | inactive
14 | C1CCc2nnnn2CC1 | inactive
15 | C[C@@H]1C(=O)NC2=Nc3cccc(Cl)c3CN21 | inactive
16 | COC(=O)[C@H]1[C@H]2C[C@H]3c4[nH]c5ccccc5c4CCN3C[C@H]2CC[C@@H]1O | inactive
17 | CC1(C)CCC(NC(=O)[C@@H](N)CCC(=O)O)CC1 | inactive
18 | O=C1CCC(c2ccc(-n3ccnc3)cc2)=NN1 | inactive
19 | Oc1ccc(O)cc1 | inactive
20 | CC(C)COC(=O)OCN1C(=O)CN(CCN2CC(=O)N(COC(=O)OCC(C)C)C(=O)C2)CC1=O | inactive
21 | N[C@@H](Cc1cnc[nH]1)C(=O)O | inactive
22 | Nc1cc(Cl)c(NC2=NCCN2)c(Cl)c1 | inactive
23 | COc1cc2c(cc1O)CC[C@@H]1[C@@H]2CC[C@]2(C)[C@@H](O)CC[C@@H]12 | inactive
